Assay results: ChEMBL document CHEMBL3988442, “University of Dundee, Small-Polar-MMV Screening Library” (2021)

target: AMP-activated protein kinase, AMPK (Homo sapiens) (UniProt P54646+O43741+P54619+Q9UGJ0+Q9Y478+Q13131+Q9UGI9); assay: AMP-dependent Kinase enzyme assay. An in vitro enzyme assay that detects ADP turnover that is directly proportional to AMPK activity. This uses naive AMPK that is activated during the assay with MK-8722; format: functional; design: scale not given: direction of the effect not stated beside the values; details: 30 µM

Structure (SMILES)	Percent Effect
CNC(=O)c1ccc(C2CN(c3cc(C)nc(N)n3)CCO2)nc1 (centres undefined)	-3.96%
O=C(NCc1ccnc(OCC2CC2)c1)C1Cc2ccccc2O1 (centres undefined)	-4.29%
N#Cc1cc(S(N)(=O)=O)ccc1N1CCN(c2ccccc2)CC1	10.8%
c1ccc(N2CCC(OCC3CCCCO3)CC2)nc1 (centres undefined)	6.76%
Cc1nc(C)c(CN2CCOC(Cc3ccccc3Cl)C2)nc1C (centres undefined)	0.455%
COc1ccccc1CNC(=O)C(C)N1CC(n2nc(C)cc2C)C1 (centres undefined)	3.14%
CCc1oc(C(=O)NC(C)Cc2cnccn2)cc1CN1CCCC1 (centres undefined)	0.442%
c1ccc(Cc2noc(-c3ccc(NCC4CCCCO4)nc3)n2)cc1 (centres undefined)	3.99%
CN(CC(=O)NCC(=O)Nc1ccc(F)cc1)Cc1cccs1	-1.85%
Cc1nccn1-c1ccc(C(=O)NCC(F)(F)F)nn1	-3.73%
CC1(c2ncc(CN(CC(=O)O)Cc3ccccc3)cn2)CCCCO1 (centres undefined)	12.9%
CCc1n[nH]c(C(=O)N2CCC3(CCCN(CCOC)C3=O)C2)c1C (centres undefined)	6.73%
O=C(O)c1ccccc1-c1ccc(CN2CC(c3ccncn3)C2)o1	11.8%
CC(C)n1ccnc1CNC(=O)c1cccc(CCC(C)(C)O)c1	6.45%
NC(=O)C1CCCN(Cc2ccc(C(=O)Nc3cnns3)cc2)C1 (centres undefined)	5.32%
O=C1[C@@H]2C[C@H](O)CCN2C(=O)CN1CCSc1ccccn1	-5.57%
CCN(Cc1nc(Cc2ccccc2)no1)C1CC1	9.85%
CC1(C)Cc2nc(C(C)(C)C)ncc2C(NC(=O)Cc2nnn[nH]2)C1 (centres undefined)	-20.8%
Cn1cc(S(=O)(=O)NCCc2ccsc2)cn1	13.7%
